# Compound activity: PubChem, National Center for Advancing Translational Sciences (NCATS)
# Marburg entry inh: blocks Marburg virus binding to or entry into cells; Marburg virus pseudotyped entry inhibition, cell reporter; actives 1.8% (n = 300,000); AID 540276; Potency, µM (highest dose often 37.8 µM), without a hit: top-dose activity change, negative = inhibition, usual class: inhibitors; calls by dose curve; tested in HEK293 cells; further: potency means the concentration at half of the fitted maximal effect; on the % scale 0 is the no-effect control and ±100 the full control effect
# LASV entry inh: blocks Lassa virus binding to or entry into cells | Lassa virus pseudotype entry inhibition, cell reporter | Potency, µM (series often up to 37.9 µM), without a hit: top-dose activity change, negative = inhibition, usual class: inhibitors | actives 1.2% (n = 300,000) | AID 540256; calls by dose curve; tested in HEK293 cells; further: potency means the concentration at half of the fitted maximal effect; on the % scale 0 is the no-effect control and ±100 the full control effect; nearly all actives have a fitted effect of over 50% in size
# Shiga toxin inh: inhibitors of Shiga toxin in Vero cells; Vero cells, Shiga toxin protein synthesis inhibition reporter; inhibition, % at 38.7 µM; actives 9.2% (n = 290,000); AID 2315; in the data active means inhibition mostly above about 28%, no sharp cut-off; inactive means mostly below about 43%; further: 0% is about no effect
# Cycloheximide cs: counter-screen for Shiga toxin inhibitors: cycloheximide protein synthesis inhibition; cell reporter, cycloheximide protein synthesis inhibition counterscreen; actives 12% (n = 300,000); AID 2314; max response, %; in the data active means max response mostly above about 13%, no sharp cut-off; inactive means mostly below about 14%; further: read at 38.3 µM for the half of the compounds with a filed dose; 0% is about no effect
# Starred values were filed as active, the others as inactive; u = inconclusive; x = no result shown; + = active, no number; [ ] = dose if it differs, or a comment. Compounds with a hit are over-represented: about 12% of the library has one in this group of screens.
SMILES,Marburg entry inh,LASV entry inh,Shiga toxin inh,Cycloheximide cs
Cc1cc(NC(=O)Cc2cc(F)cc(F)c2)no1,x,x,-2,9
COc1cccc(-c2nnc(-c3ccc(C(F)(F)F)cc3)o2)c1OC,u,u,26,21*
CCCc1cc(O)c2c(C)cc(=O)oc2c1,-3%,0%,2,-2
O=c1[nH]c(NC2CCCCC2)c([N+](=O)[O-])c(=O)[nH]1,u,-3%,-4,-1
CC(C)CN(C)C(=O)CC1C(=O)NCCN1C (stereo not drawn),22%[46.1 µM],15%,-13,-2
CCOC(=O)CN1N=C(/C=C/c2ccc(OCC)cc2)CCC1=O,22%[46.1 µM],-29%[46.1 µM],34,30*
O=C(OCc1nnc(-c2ccccc2)o1)c1ccc(CO)cc1,x,x,30,16
Cc1cc(C(=O)Nc2ccccn2)cs1,u,u,48*,37*
CCC(C)NC(=O)c1ccc(NC(=O)C2CCCO2)cc1 (stereo not drawn),-5%,28%,3,-1
O=C(Cc1ccc(Br)cc1)N1CCN(c2ccc(F)cc2)CC1,-21%,-15%,-8,-4
O=C(O)c1ccc(/C=N/Nc2ccc(Cl)nn2)cc1,8%[46.1 µM],0%[46.1 µM],4,1
Cc1ccc(CSC2=Nc3ccccc3C3=NC(CC(=O)NCc4ccco4)C(=O)N23)cc1 (stereo not drawn),5%,-2%,68*,38*
Cc1cc(C(=O)CN2C(=O)NC(CC(C)C)C2=O)c(C)n1-c1ccccc1F (stereo not drawn),12%[14.2 µM],0%,159*,47*
N=C1/C(=C/c2ccc(OCc3ccccc3F)cc2)C(=O)N=C2SC(CC(=O)N3CCOCC3)=NN12,x,x,85*,23*
COCCNC(=S)Nc1ccc([N+](=O)[O-])cc1C,-2%[46.1 µM],9%[46.1 µM],9,3
CC(C)(C)NC(=O)NC(=O)Cn1ccsc1=N,11%,u,-11,-2
O=C(Cc1ccc(Cl)c(Cl)c1)N1CCOCC1,6%[46.1 µM],u,35*,8
Nc1nc2cc3ccccc3cc2[nH]c1=O,x,x,x,6
COc1cc(/C=N/n2cnn(Cc3ccccc3Cl)c2=S)cc(OC)c1OC,16%[46.1 µM],-14%,-4,5
Cc1nn(C)c2c1c(C(F)(F)F)cc(=O)n2C(C)C(=O)NCCC(C)C (stereo not drawn),x,-2%[46.1 µM],x,x
CSCC[C@H](N)C(=O)NCC1CCC(C(=O)Nc2ccc3c(c2)OCO3)CC1 (stereo partly drawn),x,x,-4,-2
COC(=O)CSC(C(=O)Nc1ccc(C)c(C)c1)c1ccccc1 (stereo not drawn),0%,27%,44*,19
O=C(O)c1ccccc1C(=O)NCc1c(Cl)cccc1Sc1ccc(Cl)cc1,0%[46.1 µM],11%[46.1 µM],-15,-4
CCN(CC)CC(=O)Nc1sc(C)cc1C(=O)c1ccccc1,u,-11%,3,5
O=C(CCc1c[nH]c2ccccc12)NCc1ccncc1,13%[46.1 µM],8%,-4,-6
SMILES,Marburg entry inh,LASV entry inh,Shiga toxin inh,Cycloheximide cs
Cc1cnc(NC(=O)c2cncc(Br)c2)s1,u,u,53*,30*
c1ccc(-c2nc(CSc3nnc(-c4cccs4)o3)cs2)cc1,2%,17%,-7,-1
CC(C)(C)c1ccc(C(=O)OCCN2CCCCC2)cc1,x,x,55*,22*
CCn1c(C)nc2cc(C(=O)OCCC(F)(F)F)ccc21,16%,25%,86*,29*
COC(=O)C(C)N1C(=O)S/C(=C\c2ccc(-c3ccc(C(=O)O)cc3C)o2)C1=O (stereo not drawn),x,x,89*,44*
O=C(Nc1cccc2cccnc12)c1ccc(F)cc1,x,8%[46.1 µM],64*,35*
O=C(NC1CCCC1)c1cc2ccccc2o1,x,x,56*,40*
c1ccc2c(c1)SCc1c-2[nH]c2ccccc12,x,x,47*,15*
CCn1c(=O)c2sccc2n(Cc2cc(C(=O)OC)ccc2OC)c1=O,x,x,-15,-2
COc1ccc(Nc2nc(-c3c[nH]c4ccccc34)cs2)cc1,1%,9%,67,32*
COc1ccc(F)cc1S(=O)(=O)NC1CCCC1,u,u,-29,-4
CCOc1ccc(OCC(=O)Nc2ccc(OC)cc2[N+](=O)[O-])cc1,u,13%,-3,2
Cc1cccc(C(=O)NCC(=O)N2CCCC2)c1,26%[46.1 µM],17%[46.1 µM],49*,12*
CCOc1ccc(CCNC(=O)CN2CCN(Cc3ccc(F)cc3Cl)C2=O)cc1OCC,-24%[46.1 µM],-2%[46.1 µM],x,x
NC(N)=NCCC[C@H](N)C(=O)N1CCC[C@H]1C(=O)N1CCC[C@H]1C(=O)NCC(=O)N[C@@H](Cc1ccccc1)C(=O)N[C@@H](CO)C(=O)N1CCC[C@H]1C(=O)N[C@@H](Cc1ccccc1)C(=O)O,x,x,-4,1
Oc1ccc(/C=N/Nc2ccccc2)cc1,-18%[46.1 µM],u,24,1
CSc1nc2ccc(NC(=O)c3cccs3)cc2s1,-17%,6%,x,x
COc1ccc(NC2CCCN(C(=O)CN3C(=O)c4ccccc4C3=O)C2)cc1OC (stereo not drawn),25%[46.1 µM],-3%[46.1 µM],16,4
CC(=O)Nc1ccc(/C(C)=N\NC(=O)c2ccc(-c3ccccc3)cc2)cc1,x,x,7,12
O=S(=O)(c1ccc(N=C2NN=C(c3cc(F)ccc3F)CS2)cc1)N1CCOCC1,5µM*,13µM*,3,6
Cc1ccc(NC(=O)O/N=C/c2ccc(N(C)C)cc2)cc1,12%,u,22,21*
CC(=O)Nc1ccc(NC(=O)/C=C/c2ccc(Cl)cc2)cc1,1%,-3%,26*,30*
Cc1ccc(-c2cc(C(=O)Nc3cnn(C45CC6CC(CC(C6)C4)C5)c3)no2)cc1,-14%,-20%,-8,-5
COc1ccc(NC(=O)C2=CC(c3ccco3)=NS(=O)(=O)N2C)cc1,13%[46.1 µM],0%[46.1 µM],25,17*
CCCc1ccc(-c2ccc(C(=O)O)cc2)nc1,u,12µM*,65*,26*
SMILES,Marburg entry inh,LASV entry inh,Shiga toxin inh,Cycloheximide cs
O=C1N=c2ccccc2=C1c1sc(Nc2cccc(O)c2)nc1O,x,x,48*,44*
CCCCc1nnc(NC(=O)C2=COCCO2)s1,u,-3%[46.1 µM],69*,40*
O=C(CCCn1c(=O)c2sccc2n(Cc2ccc(Cl)cc2)c1=O)NCc1ccc2c(c1)OCO2,3%[46.1 µM],23%[46.1 µM],x,x
Cc1ccccc1Cn1cc(NC(=O)c2nn(C)cc2Cl)cn1,14%,u,28*,17
O=C(Nc1ccc(SC(F)F)cc1)c1ccccc1F,x,x,92*,45*
Clc1ccc2nc(CN3CCCc4ccccc43)cn2c1,u,5%,56*,23*
Cc1c(Cl)c(C(=O)NNC(=S)Nc2ccc(F)cc2)nn1C,u,u,179*,34*
O=S1(=O)[C@H]2C[C@@H]3C=C[C@@]2(CN1Cc1cccc(F)c1)O3,x,x,-6,-1
C=CCN=c1scc(C)n1/N=C/c1ccc(O)c(O)c1,x,x,65*,37*
